Measurements from PubChem BioAssay (NCI).
This is part of a sample that, as a whole, favours compounds with a hit. Of some 83,000 tested, about 20% had one in any assay.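 Testing used 96-well plates and a 48-hour single-concentration exposure. Example: -40 means 40% of the starting cells died.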 Values without a mark were called inactive. The source made the active and inactive calls. The calls were made as follows: active = growth percent below 10; inactive = the rest.

Assays:
Experiment in all cases: NCI-60 one-dose screen, 48 h (100 = growth as untreated, 0 = no growth, -100 = all killed)
Conditions in all cases: 10 µM unless noted
DU-145 prostate = tested on: DU-145 prostate
K-562 leukemia = tested on: K-562 leukemia
MALME-3M melanoma = tested on: MALME-3M melanoma
MDA-MB-231 breast = tested on: MDA-MB-231 breast
RXF 393 renal = tested on: RXF 393 renal
SF-268 CNS = tested on: SF-268 CNS
SF-295 CNS = tested on: SF-295 CNS
SF-539 CNS = tested on: SF-539 CNS
UACC-257 melanoma = tested on: UACC-257 melanoma
M14 melanoma = tested on: M14 melanoma
HCT-15 colon = tested on: HCT-15 colon
HT29 colon = tested on: HT29 colon
SNB-75 CNS = tested on: SNB-75 CNS
SNB-19 CNS = tested on: SNB-19 CNS
U251 CNS = tested on: U251 CNS
PC-3 prostate = tested on: PC-3 prostate
SK-MEL-5 melanoma = tested on: SK-MEL-5 melanoma
UACC-62 melanoma = tested on: UACC-62 melanoma
LOX IMVI melanoma = tested on: LOX IMVI melanoma
SK-MEL-28 melanoma = tested on: SK-MEL-28 melanoma

Structure (SMILES) | growth (DU-145 prostate) | growth (K-562 leukemia) | growth (MALME-3M melanoma) | growth (MDA-MB-231 breast) | growth (RXF 393 renal) | growth (SF-268 CNS) | growth (SF-295 CNS) | growth (SF-539 CNS) | growth (UACC-257 melanoma) | growth (M14 melanoma) | growth (HCT-15 colon) | growth (HT29 colon) | growth (SNB-75 CNS) | growth (SNB-19 CNS) | growth (U251 CNS) | growth (PC-3 prostate) | growth (SK-MEL-5 melanoma) | growth (UACC-62 melanoma) | growth (LOX IMVI melanoma) | growth (SK-MEL-28 melanoma)
Nc1nc(N)c2c(n1)NC(c1cccc(Nc3ccnc4cc(C(F)(F)F)ccc34)c1)CC(c1ccc(Br)cc1)=N2 (stereo not given) | 71.2% | 10.5% | 53.6% | 57.3% | 40.7% | 61.4% | 52% | 83.9% | 71.5% | 42.9% | 19.5% | 10.9% | 57.2% | 66.4% | 44.7% | 36.6% | 48.1% | 77.9% | 24.6% | 73.6%
CNC1=CC(=O)c2c(C(=O)OC)c(C)[n+]([O-])c(C)c2C1=O | 68.7% | 71% | -46.2% (active) | 63.8% | 74.4% | 89.2% | 86.4% | 83.8% | 49.3% | 24% | 49.1% | 16.5% | 147% | 81.5% | 64% | 61.9% | -47.9% (active) | 27.3% | 34.4% | 96.3%
CCN(CC)c1ccc(CNc2cc(C)nc3ccccc23)cc1 | 77.8% | 31% | 69.8% | 66.6% | 68.8% | 87.7% | 50.9% | 74.7% | 62.5% | 64.8% | 69.6% | 43.3% | 75.2% | 73.8% | 63.9% | 64% | 9.25% (active) | 68.5% | 65% | 78.4%
CC1=CC(c2ccco2)=C2C(N)=NNC2N1 (stereo not given) | 110% | 99.6% | 92.5% | 92.1% | 119% | 98.7% | 98.2% | 81.1% | 102% | 104% | 99.7% | 104% | 64% | 92.9% | 96.8% | 101% | 101% | 89.3% | 98.3% | 96.5%
O=c1c2ccccc2c(=O)c2c1sc1c(=O)c3ccc(O)cc3c(=O)c12 | -98.5% (active) | -11.6% (active) | -96.5% (active) | -13.5% (active) | -84% (active) | -32.1% (active) | -94.3% (active) | -97.1% (active) | -95.2% (active) | -87.5% (active) | -65.4% (active) | -47.4% (active) | -96.4% (active) | -92% (active) | -65.8% (active) | -12.7% (active) | -96.2% (active) | -73.2% (active) | -61% (active) | -65% (active)
CCCCCCCC/C=C\CCCCCCCCOc1ccc(CC(=O)NCC[N+]2(C)CCOCC2)cc1 | 88.5% | 62.8% | 80.9% | 68% | -38.6% (active) | 70.2% | 85.7% | 81.1% | 96.9% | 81.4% | 90.8% | 36.9% | 41.2% | 38.7% | 15.4% | 12.5% | 99% | 57.5% | 84.2% | 93.7%
Cc1n[nH]c2ccc(Br)cc2c1=O | 104% | 91.4% | 97.4% | 121% | 103% | 107% | 87% | 98.1% | 108% | 103% | 100% | 98.3% | 102% | 109% | 100% | 90.9% | 97.4% | 112% | 101% | 113%
N#C/C(=C\C=C\c1ccc(-c2cc(Cl)ccc2Cl)o1)c1nc2ccccc2s1 | 112% | 100% | 95.4% | 72% | 99.3% | 98.6% | 96.5% | 93.9% | 95% | 103% | 102% | 108% | 77.1% | 92.2% | 107% | 93.2% | 97.5% | 83.1% | 90.9% | 118%
N#C/C(=C\c1ccc(-c2cccc(C(F)(F)F)c2)o1)c1ccccc1 | 102% | 87.1% | 96.4% | 74.4% | 101% | 107% | 89.1% | 95.6% | 103% | 84.5% | 62.5% | 86.3% | 85% | 99.1% | 100% | 90.4% | 92.6% | 71.4% | 86.5% | 98.4%
COc1ccc(C(=O)c2cc3c(N)c(C(=O)Nc4ccccc4)sc3nc2C)cc1 | 17.7% | 8.08% (active) | 62.7% | 23.3% | -2.82% (active) | 51.4% | 26.9% | -5.08% (active) | 70.7% | 13.1% | 18.7% | 14.9% | 28.2% | 25.2% | 17.8% | 24.3% | 17.2% | 30.5% | 53.6% | 59.8%
N#CC1CCc2c(c(-c3ccc4nc(N)sc4c3)nc3ccc4[nH]ncc4c23)C1 (stereo not given) | 35.4% | 29.8% | 68.8% | 54.9% | 1.38% (active) | 63.1% | 23.1% | -0.136% (active) | 88.7% | 19.8% | 30% | 15.4% | 25.2% | 67.7% | 46.7% | 21.8% | 11.5% | 36.2% | 34.2% | 54.9%
COc1cc(/C=C/C(=O)c2ccc(-n3cc(CN4CCN(c5cc6c(cc5F)c(=O)c(C(=O)O)cn6C5CC5)CC4)nn3)cc2)ccc1O | 77.5% | 40.5% | 94.5% | 73.6% | 70.9% | 56.4% | 80.2% | 60.1% | 87.7% | 79% | 71.7% | 53.3% | 89.2% | 53.8% | 34.3% | 74% | 78.7% | 61.2% | 36.9% | 95.8%
O=c1nc(-c2ccccc2)c2cc(-c3ccc(C(F)(F)F)nc3)ccc2[nH]1 | 103% | 103% | 111% | 91.9% | 105% | 98.1% | 103% | 93.2% | 109% | 98.6% | 97.8% | 111% | 117% | 101% | 105% | 96.2% | 94.8% | 97.3% | 93.1% | 108%
CN1CCN(C(=O)[C@@]2(C)CC[C@]3(C)CC[C@]4(C)C(=CC[C@@H]5[C@@]6(C)CCC(=O)NC(C)(C)[C@@H]6CC[C@]54C)[C@@H]3C2)CC1 | 86.7% | 16% | 19.8% | 61.1% | 35% | 63.1% | 90.5% | 43.9% | -12.9% (active) | 0.579% (active) | 30.3% | 3.61% (active) | 87.3% | 79.4% | 40.4% | 27.4% | -41% (active) | 26.4% | 8.99% (active) | -6.92% (active)
COc1ccc(/C(C)=C(/c2ccc(OCCCN(C)C)cc2)c2ccc(OC(=O)c3ccccc3)cc2)cc1 | 102% | 38.9% | 83.6% | 71.1% | 66.7% | 77.8% | 89.8% | 89.1% | 89.7% | 66.4% | 63% | 9.02% (active) | 105% | 94.8% | 68.2% | 73.4% | 85.7% | 88.7% | -2.62% (active) | 85.2%
